In PubChem BioAssay (NCI) one finds growth data, which are given here for 40 compounds.

“And” between values parts separate entries of the source, which are not always exact repeats. Identical values can stand only once. The panel holds about 83,000 compounds, 20% with a hit somewhere; the sample as a whole holds those more often.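 Each cell line was grown in a 96-well plate and treated with one concentration of compound for 48 hours. Values below 10 were considered active.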 The source made the active and inactive calls.

This experiment relates to MDA-MB-468 breast. The experiment can be described thus: NCI-60 one-dose screen, 48 h (100 = growth as untreated, 0 = no growth, -100 = all killed). Particulars: 10 µM unless noted.
`Cn1c(SSc2ccc(-c3cccnc3)n2C)ccc1-c1cccnc1`: the growth is 72.3% (inactive) and 93.8% (inactive). Take `COc1cccc(-c2nc3sccn3c2-c2ccnc(NCCCNS(=O)(=O)c3ccc(C(F)(F)F)cc3)c2)c1`: the growth was 42.5% (inactive). To `Cc1ccccc1NC(=O)/C=C/c1ccc(OCCOc2ccc3c(C)cc(=O)oc3c2)cc1` belongs 104% (inactive). For `O=C(N=Nc1c(O)[nH]c2ccc(F)cc12)c1cc2ccccc2[nH]1`, the growth is 124% (inactive). As to `CCN(CC)CCOc1ccc(/C(=C(\Cl)c2ccccc2)c2ccccc2)cc1`, the growth is -60% (active) and -6.23% (active). On to `Nc1nc(-c2cccc([N+](=O)[O-])c2)c(N=Nc2ccccc2Cl)s1`, for which the growth was 55.2% (inactive). The figure for `COc1cc2ncnc(NC3CCC(O)CC3)c2cc1OC` (stereo not given) is 96.7% (inactive). The figure for `COCCn1cc(-c2csc(-c3c[nH]c4ccccc34)n2)c2cccnc21` is -6.7% (active).

Consider `COc1ccc(C(=O)c2c(N)c(C#N)cn2-c2cccc(OC)c2)cc1`, for which the growth is -3.17% (active). Regarding `O=C(N/N=C/c1ccc(Cl)cc1)c1ccc(NC(=O)c2ccccn2)cc1`, the growth was 78.2% (inactive). To `CC(C)CC(CC1=CCC2CC1C2(C)C)C1=C(O)C(C)(C)C(=O)C(C)(C)C1=O` (stereo not given) belongs 6.32% (active); to `C[C@H]1[C@H]2[C@H]3CC[C@@H]4[C@@]5(C)CC[C@H](O)C(C)(C)[C@@H]5CC[C@@]4(C)[C@]3(C)CC[C@]23CO[C@]1(C)[C@@H](C(=O)/C=C\c1ccco1)C3`, 19.3% (inactive).

Turning to `O=C1C(Cl)=C(Nc2cccc3ccccc23)C(=O)c2ccccc21`, the growth is -3.45% (active).

As for `CC(C)(C)CC(C)(C)N(CSc1ccc(Cl)cc1)CSc1ccc(Cl)cc1`, the growth was 63.7% (inactive). For the compound `C(=N\Nc1ncc(-c2cc3cc4c(cc3o2)OCO4)s1)/c1c[nH]c2ccccc12`, the growth was 0.523% (active).

Take `O=c1nc(NO)[nH]c(=O)n1Cc1ccccc1`: the growth was 107% (inactive). To `COc1ccccc1NC(=O)c1cc2cc(Br)ccc2cc1O` belongs -9.27% (active); to `COC(=O)C1=C(C)C(=O)CC1`, 110% (inactive); to `COC(=O)[C@]12CC[C@@H](C)[C@H](C)[C@@H]1C1=CC[C@@H]3[C@@]4(C)C[C@@H](O)OC[C@](C)(C=O)C4C(=O)C[C@@]3(C)[C@]1(C)CC2` (stereo not given in full), -0.84% (active). For the compound `O=C(CC(O)c1ccccc1)Nc1ccccn1` (stereo not given), the growth is 119% (inactive). On to `O=C(CSc1ncccc1C(=O)O)Nc1ccc(Oc2ccccc2)cc1`, for which the growth is 101% (inactive). The figure for `COc1cc(/C=C/c2cc(/C=C/c3ccc(O)c(OC)c3)n(C(=O)Cc3ccccc3)n2)ccc1O` is -4.29% (active). The figure for `C[C@H](NC(=O)[C@@H](C)N)[C@H](Oc1ccc2c(cnn2-c2ccc(F)cc2)c1)c1ccc2c(c1)OCCO2` is 37.7% (inactive). To `Cc1nc2ccccc2n1CC1C(=O)NC(=O)NC1=O` belongs 107% (inactive). As to `COc1ccc(Cn2cc3c(c2-c2cc(OC)c(OC)c(OC)c2)CCc2c(CN4CCOCC4)noc2-3)cc1`, the growth is 45.5% (inactive). To `CCCCCCCC(=O)Nc1nc2[nH]c(CN3CCN(Cc4cccc(I)c4)CC3)c(CN3CCN(Cc4cccc(I)c4)CC3)c2c(=O)[nH]1` belongs -85.6% (active). Consider `Cn1c(=O)c2c(-c3ccccc3F)n(-c3ccc4c(c3)OCO4)cc2n(C)c1=O`, for which the growth is 83.2% (inactive). With `Cc1cc(=O)[nH]c2c(C#N)cnn12`, the growth is 106% (inactive). Turning to `CCCCNC(=O)Oc1ccc(/C(=C(/C)Cc2ccc(OC)cc2)c2ccc(OCCN3CCCCCC3)cc2)cc1`, the growth was 69.2% (inactive).

On to `COc1ccc(Nc2nc(N)nc3c(=O)[nH]ccc23)cc1`, for which the growth is 118% (inactive). `COc1cccc2c1c1nc3cc(C)c(C)cc3nc1n2CCN(C)C`: the growth is -8.02% (active).

Consider `COc1cc2ncnc(Nc3ccc(C(=O)/C=C/c4ccc(C(F)(F)F)cc4F)cc3)c2cc1OC`, for which the growth is 107% (inactive). To `Nc1nc(-c2ccc(Cl)cc2)cc(-c2cc3ccccc3oc2=O)n1` belongs 94% (inactive). `N=C(N)c1ccc(-c2ccc(-c3cc(Cl)cc(Cl)c3)s2)cc1`: the growth is -77.6% (active). As to `COC(=O)c1ccc2c(c1)c1c(C)c3ccncc3c(C)c1n2C`, the growth is 39.5% (inactive). To `N#CSc1c[nH]c2cccc(/C=C/C(=O)/C=C(/C=C/c3cccc4[nH]cc(SC#N)c34)OB(F)F)c12` belongs -32% (active); to `CO/N=C(/C)c1ccc(NC(=O)CSc2nnc(-c3ccncc3)n2-c2ccccc2)cc1`, 50.8% (inactive); to `C=C(C)[C@@H]1CC[C@]2(C(=O)N3CCN(C)CC3)CC[C@]3(C)[C@H](CC[C@@H]4[C@@]5(C)C/C(=C/c6ccncc6)[C@H](O)C(C)(C)[C@@H]5CC[C@]43C)[C@@H]12`, -25.5% [100 µM] (active).

Regarding `COc1ccc2oc(=O)cc(C3c4ccc([nH]4)C(c4cc(=O)oc5ccc(OC)cc45)c4ccc([nH]4)C(c4cc(=O)oc5ccc(OC)cc45)c4ccc([nH]4)C(c4cc(=O)oc5ccc(OC)cc45)c4ccc3[nH]4)c2c1` (stereo not given), the growth is -38.6% (active). The figure for `C=CCn1c(SCC(=O)Nc2cccc(C(=O)/C=C/c3cc(OC)c(OC)c(OC)c3)c2)nc2ccccc2c1=O` is 35.3% (inactive).
